Only some compounds are listed: those with a hit (about 5.3% of all), similar ones and a draw of the others.
Lassa entry inh: Lassa virus entry inhibition | Lassa virus pseudotype entry inhibition, cell reporter | 300,000 compounds, 1.2% hits | Potency, µM (top dose mostly 37.9 µM), for the others: at the highest dose activity change, negative = inhibition, most hits filed as inhibitors; calls by dose curve; tested in HEK293 cells; note: nearly all actives have a fitted effect of over 50% in size
VACV Venus inh: inhibitors of vaccinia virus (Venus reporter). Vaccinia virus Venus reporter expression, fluorescence. Potency, µM (highest dose often 36.5 µM), for the others: top-dose activity change, negative = inhibition, hits mostly inhibitors. 330,000 compounds, 0.46% hits. AID 720580; calls by dose curve; tested in A549 cells; note: nearly all actives have a fitted effect of over 30% in size
VACV mCherry inh: vaccinia inhibition (mCherry reporter); 310,000 compounds, 0.63% hits; Vaccinia virus mCherry reporter infection, fluorescence; Potency, µM (series often up to 36.5 µM), without a hit: top-dose activity change, negative = inhibition, usual class: inhibitors; calls by dose curve; tested in A549 cells; note: nearly all actives have a fitted effect of over 35% in size
FMDV inh: antivirals against foot and mouth disease virus; FMDV antiviral cell-based qHTS; Potency, µM (titrated, usually from 57.9 µM), for inactives: at the highest dose activity change, negative = inhibition, hits mostly inhibitors; 410,000 compounds, 1.2% hits; AID 1159524; calls by dose curve; tested in HEK293T cells; note: read-out not given here; nearly all actives have a fitted effect of over 45% in size
Marburg entry inh: blocks Marburg virus binding to or entry into cells. Marburg virus pseudotyped entry inhibition, cell reporter. Potency, µM (titrated, usually from 37.8 µM), for the others: at the top dose activity change, negative = inhibition, most hits filed as inhibitors. 300,000 compounds, 1.8% hits. AID 540276; calls by dose curve; tested in HEK293 cells
HCV inh: HCV inhibition; 340,000 compounds, 3.4% hits; AID 651820; Huh7.5.1 HCVcc-Cre infection, luciferase reporter, 44 h; Potency, µM (series often up to 41.8 µM), for the others: top-dose activity change, negative = inhibition, hits mostly inhibitors; active = well fitted inhibition curve with a large enough effect; inconclusive = small, poorly fitted or top-dose-only effect, or another doubt; inactive = no such curve, though single readings can be large or run the other way
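Infectious HCV cell culture screen: compound-treated cells (1,000/well, pre-plated 4 h) are infected with HCVcc-Cre at roughly 0.5 moi and grown 44 h. Infection is quantified by luciferase signal after 15 min substrate incubation at room temperature.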
Active calls of the source: *; i = inactive; ? = inconclusive; . = no result shown; [ ] = another dose, or the depositor's remark. % is set by controls: 0 for no effect and ±100 for the full control effect; potency is the fitted concentration of half-maximal effect.

SMILES | Lassa entry inh | VACV Venus inh | VACV mCherry inh | FMDV inh | Marburg entry inh | HCV inh
N#Cc1cccc(-c2nc(NCc3ccccc3)c3ccccc3n2)c1 | . | . | . | -17% | . | .
CC(=O)Nc1ccc(S(=O)(=O)N2CCCc3ccccc32)cc1 | ? | -28% | ? | -12% | ? | 13µM*
Cc1cc(O)c(Sc2ncn[nH]2)cc1NS(=O)(=O)c1ccc(Cl)cc1 | -1% | -16% | -27% | -12% | -26% | 16%
COCCNC(=S)N(CCc1c(C)[nH]c2ccc(Cl)cc12)Cc1cccs1 | ? | ? | ? | -28% | ? | 7.1µM*
Cc1cc(C(=O)N2CCCC(N3CCN(c4cccc(C(F)(F)F)c4)CC3)C2)c(C)o1 (stereo not given) | . | . | . | -25% | . | 13µM*
O=C(NCc1ccc(F)cc1)c1cccc2c1C(=O)c1ccc(N3CCC(Cc4ccccc4)CC3)cc1S2(=O)=O | . | 98% | i | ? | . | ?
Cc1cccnc1Nc1nc(-c2ccccn2)cs1 | 7.1µM* | 3.2µM* | 2.5µM* | -43% | ? | ?
CC(C)c1ccc(CNc2cc(N3CCCC3)ccc2[N+](=O)[O-])cc1 | -25% | -9% | -25% | . | ? | ?
COc1ccccc1Nc1nc(C)cc(C)n1 | ? | -14% | -2% | 13% | -9% | -20%
c1ccc(-c2ncc3c(ccc4ccccc43)n2)cc1 | 3.5µM* | -10% | -25% | -60% | ? | 3%
CCOc1cc(/C=N/NC(=O)c2ccc(CN3CCOCC3)cc2)ccc1OCc1ccccc1 | ? | -12% | i | 22µM* | ? | ?
Cc1cccc(NC(=O)[C@H](Cc2c[nH]c3ccccc23)NC(=O)[C@@H]2Cc3ccccc3CN2)c1 | . | 33% | 11µM* | -4% | . | 4µM*
Cc1cccc(C(=O)CC(=O)c2cc(Cl)ccc2O)c1 | ? | . | . | 8% | -82% | ?
[Hg+][c]1ccccc1 | . | 2µM* | 2µM* | . | . | .
COc1cccc(Cn2c(=O)n(Cc3ccco3)c(=O)c3oc4ccccc4c32)c1 | 2%[46.1 µM] | -8% | i | -30% | . | .
COc1cccc(CNC(=O)[C@@H](C)N2C(=O)N3CCc4c([nH]c5ccc(OC)cc45)C3(C)C2=O)c1 (stereo not given in full) | . | -9% | -10% | ? | . | 8.9µM*
COc1ccc(-n2c(SCC(=O)N3CCCCC3)nc3ccccc3c2=O)cc1 | 12%[46.1 µM] | 2% | i | -7% | ? | 2%
COc1ccc2c(c1)O[C@@H](c1cccc(C(F)(F)F)c1)[C@H](OC(=O)Nc1cc(OC)c(OC)c(OC)c1)C2=O | . | . | . | . | 2%[14.2 µM] | .
CCOC(=O)[C@]12Cc3cc(C)ccc3[C@H]1N(CCC(=O)OC)C(=O)c1ccccc12 | . | ? | ? | 14µM* | . | .
COc1ccccc1-n1c(=O)oc2ccc(Cl)cc2c1=O | ? | 13µM* | . | 0% | ? | ?
CCN(CC)S(=O)(=O)c1ccc(NC(=O)COc2c(OC)cccc2OC)cc1 | -24% | . | . | 32µM* | -18% | ?
CC(=O)OC[C@H]1O[C@H](c2ccc(C(C)=O)cc2)C=C[C@@H]1OC(C)=O | . | . | . | . | 2%[14.2 µM] | .
NC[C@H]1O[C@H](O[C@H]2[C@H](O)[C@@H](O[C@H]3O[C@H](CO)[C@@H](O)[C@H](N)[C@H]3O)[C@H](N)C[C@@H]2N)[C@H](N)[C@@H](O)[C@@H]1O | . | -9% | -16% | -2% | . | .
CCN(Cc1ccccc1)C(=O)c1cc2c(=O)[nH]c3ccc(C)cc3c2s1 | . | -25% | ? | -4% | 9%[46.1 µM] | .
COc1cc(NC(=O)CC2C(=O)N(c3cccc(C)c3)C(=O)N2Cc2ccco2)cc(OC)c1 (stereo not given) | ? | -6% | -6% | -6% | . | .
SMILES | Lassa entry inh | VACV Venus inh | VACV mCherry inh | FMDV inh | Marburg entry inh | HCV inh
CCOc1ccc(S(=O)(=O)n2cnc3cc(C)c(C)cc32)cc1 | ? | ? | ? | ? | 21µM* | 10µM*
COC(=O)CNC(c1ccccc1)c1cc(Br)ccc1NC(=O)c1cc(OC)c(OC)c(OC)c1 (stereo not given) | ? | -4% | -9% | ? | . | .
CC1(C)Cc2ccccc2-c2nnc(SCC(=O)N3CCc4ccccc43)n21 | 0% | . | . | -26% | -5% | ?
CCN(c1ccccc1)c1cc(NC)[n+](C)c(C)n1 | . | . | . | -19% | . | .
CC(C)C(=O)Nc1nnc(S(=O)(=O)N(C)Cc2ccc(F)cc2)s1 | 13%[46.1 µM] | -1% | -8% | -2% | . | .
COC(=O)c1cc(=O)n(CCc2ccc(OC)cc2)c(=Nc2ccc(F)c(Cl)c2)s1 | . | -1% | -18% | 22µM* | -2% | ?
CCc1ccc(C(=O)Nc2ccc(OC)c(S(=O)(=O)N3CCCCC3)c2)cc1 | . | . | . | ? | . | 4.5µM*
COc1ccc([C@H]2C[C@@H](O)[C@H](n3cc(-c4ccc(F)cc4)nn3)CN2Cc2cccs2)cc1 | . | . | . | . | 8.9µM* | .
Cc1cccc(C)c1NC(=O)CN(C)S(=O)(=O)c1ccc2c(c1)n(C)c(=O)c(=O)n2C | -29%[46.1 µM] | 1% | -9% | -9% | 8%[46.1 µM] | .
CC(=O)Nc1cccc(-c2csc(Nc3ccccn3)n2)c1 | ? | -22% | -14% | . | ? | 11µM*
COc1cccc(CNC(=O)c2cccc(S(=O)(=O)N3CCN(c4ccc(F)cc4)CC3)c2)c1 | ? | -19% | -26% | ? | -27% | ?
O=C(NC(=S)Nc1ccc(-c2ccccc2)cc1)c1ccccc1 | -19%[46.1 µM] | -7% | i | 9% | ? | -6%
O=C(CNC(=O)N1CC(=O)Nc2ccccc21)Nc1ccc(Cl)cc1Cl | . | -15% | -26% | -23% | . | .
Cc1oc(-c2cccc(Cl)c2)nc1CN1CCC(C(=O)NCCCN2CCCC2=O)CC1 | . | -10% | -4% | -12% | -4% | -8%
CCc1ccc(NC(=O)c2ccc(NS(=O)(=O)c3c(C)noc3C)cc2)cc1 | -11%[46.1 µM] | -5% | -8% | -2% | 20%[46.1 µM] | .
Cc1ccc(N2C(N)=C(C#N)C(c3ccsc3)C3=C2CC(C)(C)CC3=O)cc1 (stereo not given) | ? | -23% | -23%[1.46 µM] | -26% | ? | 13µM*
CCc1ccc(NC(=O)c2cc3c(COC(C)=O)cnc(C)c3oc2=O)cc1 | 18%[46.1 µM] | -2% | -8% | ? | . | .
CCOC(=O)CSC1=NC(=O)/C(=C/c2ccc(Br)cc2)S1 | 5% | -13% | -2% | 25µM* | 8%[46.1 µM] | 6%
CC1CCN(CCCNC(=O)c2cc3c(Cl)nc4ccccc4c3s2)CC1 | . | . | . | -23% | . | 13µM*
CN(C(=O)COC(=O)c1cc(-c2ccc(Cl)s2)nc2ccccc12)C1CCS(=O)(=O)C1 (stereo not given) | . | . | . | -7% | . | 10µM*

Compound activity deposited in PubChem BioAssay by National Center for Advancing Translational Sciences (NCATS).
